We go through 31 compounds from the supplement of paper PMC12350171.

Counter-ions that a name gives are not always drawn.

The test system of the assay is Haemophilus parainfluenzae. The assay is described as follows: growth AUC normalised to DMSO control (fraction of control); higher = less growth inhibition, active = hit call of the paper. The note with it: 20 µM. A digest of the protocol: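 After two anaerobic passages, pathogens were added at a starting OD578 of 0.01 to pre-reduced mGAM plates holding compound at 20 μM with 1% DMSO; hemin and NAD were supplemented for Haemophilus parainfluenzae. Sealed with breathable membranes, plates were read at OD578 hourly for 24 h, in three biological replicates. The trapezoidal rule, applied up to the exponential-to-stationary transition, gave the growth-curve AUC, which was normalised to DMSO controls on the same plate.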
Consider `C/C=C(/C(=C/C)c1ccc(O)cc1)c1ccc(O)cc1` [Dienestrol], for which the “growth AUC normalised to DMSO control” value is 0.999 (inactive). Then `CCCCNc1c(C(=O)OCC)c(C)nc2c1cnn2CC` [Tracazolate hydrochloride], with 1.04 (inactive). On to `CC(=O)Oc1cc(C(F)(F)F)ccc1C(=O)O` [Triflusal], for which the “growth AUC normalised to DMSO control” value is 0.819 (inactive).

With `CCCC(CCC)C(=O)O` [Valproic acid], the “growth AUC normalised to DMSO control” value is 1.04 (inactive). With `CN1CCCN=C1/C=C/c1cccs1` [Pyrantel tartrate] the figure was 0.978 (inactive).

For `Clc1ccc(COC(Cn2ccnc2)c2ccc(Cl)cc2Cl)c(Cl)c1` (stereo unspecified) [Miconazole], the “growth AUC normalised to DMSO control” value was 0.997 (inactive). Take `CC(C)NNC(=O)c1ccncc1` [Iproniazide phosphate]: the “growth AUC normalised to DMSO control” value is 1.04 (inactive).

As for `CC[C@H](C)C(=O)O[C@H]1C[C@@H](C)C=C2C=C[C@H](C)[C@H](CC[C@@H]3C[C@@H](O)CC(=O)O3)[C@H]21` [Lovastatin], the “growth AUC normalised to DMSO control” value was 0.984 (inactive). Take `CC1(C)OC(=O)NC1=O` [Dimethadione]: the “growth AUC normalised to DMSO control” value is 1 (inactive).

For the compound `COCCOC(=O)C1=C(C)NC(C)=C(C(=O)OC/C=C/c2ccccc2)C1c1cccc([N+](=O)[O-])c1` (stereo unspecified) [Cilnidipine], the “growth AUC normalised to DMSO control” value is 1 (inactive). As to `OC(c1cc(C(F)(F)F)nc2c(C(F)(F)F)cccc12)C1CCCCN1` (stereo unspecified) [Mefloquine hydrochloride], the “growth AUC normalised to DMSO control” value is 0.903 (inactive).

As to `Nc1nc(=O)n([C@@H]2CS[C@H](CO)O2)cc1F` [(-) Emtricitabine], the “growth AUC normalised to DMSO control” value was 0.97 (inactive). As for `CCOCCn1c(N2CCCN(C)CC2)nc2ccccc21` [Emedastine difumarate], the “growth AUC normalised to DMSO control” value is 1 (inactive). As for `CCN(CC)CC#CCOC(=O)C(O)(c1ccccc1)C1CCCCC1` (stereo unspecified) [Oxybutynin chloride], the “growth AUC normalised to DMSO control” value was 0.952 (inactive). For `CCCc1nc(C)c2c(=O)nc(-c3cc(S(=O)(=O)N4CCN(CC)CC4)ccc3OCC)[nH]n12` [Vardenafil], the “growth AUC normalised to DMSO control” value was 1.03 (inactive). `CC(=O)OCC(=O)[C@@]1(OC(C)=O)[C@@H](C)C[C@H]2[C@@H]3C[C@H](F)C4=CC(=O)C=C[C@]4(C)[C@@]3(F)[C@@H](O)C[C@@]21C` [Diflorasone Diacetate]: the “growth AUC normalised to DMSO control” value is 0.953 (inactive). With `Cc1cc2c(s1)Nc1ccccc1N=C2N1CCN(C)CC1` [Olanzapine] the figure was 1.02 (inactive); with `Cc1cc(C2CCCCC2)n(O)c(=O)c1` [Ciclopirox ethanolamine], 0.905 (inactive).

In the case of `CC(=O)N[C@@H](CC(=O)O)C(=O)N[C@@H](CCC(=O)O)C(=O)O` [Spaglumic acid], the “growth AUC normalised to DMSO control” value is 1.04 (inactive). With `Nc1c(Br)cc(Br)cc1CN[C@H]1CC[C@H](O)CC1` [Ambroxol hydrochloride], the “growth AUC normalised to DMSO control” value was 0.988 (inactive). For the compound `CN1CCN(c2c(F)cc3c(=O)c(C(=O)O)cn4c3c2SCC4)CC1` [Rufloxacin], the “growth AUC normalised to DMSO control” value was 0.0692 (active). Take `C#C[C@]1(OC(C)=O)CC[C@H]2[C@@H]3CCC4=C[C@@H](OC(C)=O)CC[C@@H]4[C@H]3CC[C@@]21C` [Ethynodiol diacetate]: the “growth AUC normalised to DMSO control” value is 0.974 (inactive). For `CC(=O)CCCCn1c(=O)c2c(ncn2C)n(C)c1=O` [Pentoxifylline], the “growth AUC normalised to DMSO control” value is 1.01 (inactive). For `CN1CCCN=C1/C=C/c1cccc(O)c1` [Oxantel pamoate], the “growth AUC normalised to DMSO control” value was 0.916 (inactive). On to `CCCCNc1cc(C(=O)O)cc(S(N)(=O)=O)c1Oc1ccccc1` [Bumetanide], for which the “growth AUC normalised to DMSO control” value is 0.991 (inactive). With `C#C[C@]1(O)CC[C@H]2[C@@H]3CCC4=CCCC[C@@H]4[C@H]3CC[C@@]21C` [Lynestrenol] the figure was 0.931 (inactive); with `CC(C)(C)NC[C@@H](O)COc1cccc2c1CCCC2=O` [(+) Levobunolol hydrochloride], 0.973 (inactive); with `Cc1nccn1CC1CCc2c(c3ccccc3n2C)C1=O` (stereo unspecified) [Ondansetron hydrochloride], 1.07 (inactive).

On to `CC[C@H]1OC(=O)[C@H](C)[C@@H](O[C@H]2C[C@@](C)(OC)[C@@H](O)[C@H](C)O2)[C@H](C)[C@@H](O[C@@H]2O[C@H](C)C[C@H](N(C)C)[C@H]2O)[C@](C)(O)C[C@@H](C)/C(=N\OCOCCOC)[C@H](C)[C@@H](O)[C@]1(C)O` [Roxithromycin], for which the “growth AUC normalised to DMSO control” value is 0.1 (active). As for `Cc1cccc(Nc2ccccc2C(=O)O)c1C` [Mefenamic acid], the “growth AUC normalised to DMSO control” value was 0.946 (inactive). On to `CN(Cc1cc(Br)cc(Br)c1N)C1CCCCC1` [Bromhexine hydrochloride], for which the “growth AUC normalised to DMSO control” value was 1.04 (inactive).
